Measured values as given in PubChem BioAssay (Tox21).
Results filed as inconclusive are left out. Active and inactive are the calls of the source. Calls follow the shape of the dose curve; as a rule, active = well fitted curve in the direction sought with a large enough effect in the repeat runs; inconclusive = weak or mixed curves; inactive = no such curve, though single readings can be large; an effect the other way counts as inactive or inconclusive.

Assays:
[1] = Caspase-3/7 induction in HepG2 cells by small molecules, qHTS assay (AID 1346978); also: nearly all actives have a fitted effect of over 15% in size
Method in brief: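 Wild-type HepG2 cells, 2,000/well, settled 5 hr at 37 C and 5% CO2, then compound-treated for 17 hr; caspase-3/7 activity read by luminescent Caspase-Glo 3/7 after 30 min at room temperature.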

[2] = Caspase-3/7 induction in CHO-K1 cells by small molecules, qHTS assay (AID 1346980); also: nearly all actives have a fitted effect of over 15% in size
Method in brief: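 Wild-type CHO-K1 cells exposed to compounds for 17hr at 37 C, 5% CO2. Caspase-3/7 activity then measured by Caspase-Glo 3/7 luminescence after 30min at room temperature.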

[3] = Caspase-3/7 induction in HepG2 cells by small molecules, qHTS cell viability counter screen (AID 1346981); also: series mostly up to about 92 µM; nearly all actives have a fitted effect of over 30% in size
Method in brief: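 Counter screen for cytotoxicity: HepG2 exposed 16 hr to compounds, then CellTiter-Fluor viability signal (fluorescence, 1 hr reagent incubation).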

[4] = molecular target: Nuclear receptor subfamily 1 group I member 2 (Rattus norvegicus) (UniProt Q9R1A7); test: Rat pregnane X receptor (rPXR) activation by small molecules, qHTS assay (AID 1346983); settings: rPXR luciferase reporter cells, One-Glo luminescence, 24 h; max activation: active compounds read high; also: nearly all actives have a fitted effect of over 20% in size
Method in brief: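 Cell-based rPXR activation assay: rPXR cells, 2,000 per well, rested 5hr at 37 C, then exposed to compounds in DMSO for 24 hr at 37 C. Luciferase activity read by One-Glo luminescence after 30 min at room temperature.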

[5] = molecular target: Nuclear receptor subfamily 1 group I member 2 (Homo sapiens) (UniProt O75469); test: CYP3A4 induction through human pregnane X receptor (PXR) by small molecules, qHTS assay (AID 1346984); also: nearly all actives have a fitted effect of over 40% in size; also: potency is read from the fitted curve at half-maximal effect
Method in brief: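 DPX-2 reporter cells; 24h cpd, 37C; Luciferin-IPA 3uM final x3h; One-Glo 30 min RT; lumi read.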

[6] = molecular target: Nuclear receptor subfamily 1 group I member 2 (Homo sapiens) (UniProt O75469); test: Human pregnane X receptor (PXR) activation by small molecules, qHTS assay (AID 1346985); also: nearly all actives have a fitted effect of over 40% in size
Method in brief: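 DPX-2 cells (HepG2 co-transfected with a PXR response element and a CYP3A4-promoter luciferase construct) were seeded at 2,000 per well, rested 5 hr at 37C, then exposed to DMSO-dissolved compounds for 24 hr. Activation was read as luciferase luminescence.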

[7] = molecular target: Cytochrome P450 2D6 (Homo sapiens) (UniProt P10635); test: Cytochrome P450 Family 2 Subfamily D Member 6 (CYP2D6) small molecule antagonists: luciferase reporter qHTS assay (AID 1671196); also: nearly all actives have a fitted effect of over 50% in size; also: potency is read from the fitted curve at half-maximal effect; as to activity change, negative = inhibition: series mostly up to about 120 µM
Method in brief: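 Inhibition of CYP2D6 was gauged by loss of luminescence, since light produced tracks the luciferin generated from a proluciferin substrate. A 10 min room-temperature preincubation preceded 1 h NADPH-supported turnover.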

[8] = molecular target: Cytochrome P450 2C19 (Homo sapiens) (UniProt P33261); test: Cytochrome P450 Family 2 Subfamily C Member 19 (CYP2C19) small molecule antagonists: luciferase reporter qHTS assay (AID 1671197); also: nearly all actives have a fitted effect of over 65% in size; also: potency is read from the fitted curve at half-maximal effect; as to activity change, negative = inhibition: series mostly up to about 120 µM
Method in brief: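 Light output is proportional to CYP2C19 activity: proluciferin substrate is converted to luciferin, then detected by a luciferin detection reagent that also stops the 1 h, 37C NADPH-driven reaction. Ketoconazole serves as positive control.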

[9] = molecular target: Voltage-gated inwardly rectifying potassium channel KCNH2 (Homo sapiens) (UniProt Q12809); test: Human Ether-a-go-go-Related Gene (hERG) channel small molecule antagonists: fluorescence cell-based qHTS assay (AID 1671200); also: nearly all actives have a fitted effect of over 50% in size; also: potency is read from the fitted curve at half-maximal effect; as to activity change, negative = inhibition: series mostly up to about 77 µM
Method in brief: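 Thallium flux as potassium surrogate: FluxOR II dye loaded 1 h at room temperature into hERG-expressing U2OS cells, then stimulus buffer added after 10 min. Kinetic 480 nm excitation/540 nm emission read, 2 min.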

[10] = molecular target: Nuclear receptor subfamily 1 group I member 2 (Homo sapiens) (UniProt O75469); test: Human pregnane X receptor (PXR) small molecule agonists, qHTS assay (AID 1346982); also: nearly all actives have a fitted effect of over 35% in size; also: potency is read from the fitted curve at half-maximal effect
Method in brief: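 Luminescence (ONE-Glo, 30 min RT) after 24 hr compound exposure of PXR-Luc HepG2 cells; cells rested 5 hr post-plating in 5% charcoal-stripped FBS medium.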

[11] = molecular target: Cytochrome P450 1A2 (Homo sapiens) (UniProt P05177); test: Cytochrome P450 Family 1 Subfamily A Member 2 (CYP1A2) small molecule antagonists: luciferase reporter qHTS assay (AID 1671199); also: nearly all actives have a fitted effect of over 50% in size; also: potency is read from the fitted curve at half-maximal effect; as to activity change, negative = inhibition: series mostly up to about 120 µM
Method in brief: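 Signal from luciferin formed by CYP1A2 from a proluciferin substrate is read as luminescence, expressed in relative luminescence units. Compounds sit with enzyme 10 min, NADPH-driven reaction runs 1 h, all at room temperature.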

[12] = molecular target: Cytochrome P450 3A4 (Homo sapiens) (UniProt P08684); test: Cytochrome P450 Family 3 Subfamily A Member 4 (CYP3A4) small molecule antagonists: luciferase reporter qHTS assay (AID 1671201); also: nearly all actives have a fitted effect of over 50% in size; also: potency is read from the fitted curve at half-maximal effect; as to activity change, negative = inhibition: series mostly up to about 120 µM
Method in brief: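 Recombinant human CYP3A4 converts a proluciferin substrate to luciferin over 1 h at room temperature after NADPH regeneration solution is added (compound preincubated 10 min); detection reagent stops reaction, luminescence read 20 min later as relative units.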

[13] = molecular target: Cytochrome P450 2C9 (Homo sapiens) (UniProt P11712); test: Cytochrome P450 Family 2 Subfamily C Member 9 (CYP2C9) small molecule antagonists: luciferase reporter qHTS assay (AID 1671198); also: nearly all actives have a fitted effect of over 50% in size; also: potency is read from the fitted curve at half-maximal effect; as to activity change, negative = inhibition: series mostly up to about 120 µM
Method in brief: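 P450-Glo proluciferin substrate with CYP2C9 enzyme; 10 min RT preincubation, then NADPH regeneration 1 h at 37C; luciferin detection reagent 20 min RT, luminescence in relative luminescence units.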

[14] = Caspase-3/7 induction in CHO-K1 cells by small molecules, qHTS cell viability counter screen (AID 1346979); also: nearly all actives have a fitted effect of over 35% in size
Method in brief: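 Cytotoxicity counter screen: CellTiter-Fluor added to compound-treated wild-type CHO-K1 cells at 16 h (37C, 5% CO2), fluorescence measured 1 h later; same wells as caspase-3/7 measurement.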
% is scaled to controls: 0 for no effect and ±100 for the full control effect.

Nuclear receptor subfamily 1 group I member 2 (Homo sapiens), sequence (O75469 whole entry, looked up): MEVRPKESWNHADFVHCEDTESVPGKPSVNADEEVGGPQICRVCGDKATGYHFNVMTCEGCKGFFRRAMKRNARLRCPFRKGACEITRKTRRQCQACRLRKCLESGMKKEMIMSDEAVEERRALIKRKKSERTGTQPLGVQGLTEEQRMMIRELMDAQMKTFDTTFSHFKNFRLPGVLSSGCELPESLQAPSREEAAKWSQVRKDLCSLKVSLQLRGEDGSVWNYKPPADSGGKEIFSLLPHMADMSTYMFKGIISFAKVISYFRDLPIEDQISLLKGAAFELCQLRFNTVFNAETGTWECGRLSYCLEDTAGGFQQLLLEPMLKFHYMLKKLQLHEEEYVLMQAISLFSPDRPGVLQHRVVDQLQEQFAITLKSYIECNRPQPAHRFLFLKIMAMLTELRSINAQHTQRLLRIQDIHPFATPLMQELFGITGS
Nuclear receptor subfamily 1 group I member 2 (Rattus norvegicus), sequence (Q9R1A7 whole entry, looked up): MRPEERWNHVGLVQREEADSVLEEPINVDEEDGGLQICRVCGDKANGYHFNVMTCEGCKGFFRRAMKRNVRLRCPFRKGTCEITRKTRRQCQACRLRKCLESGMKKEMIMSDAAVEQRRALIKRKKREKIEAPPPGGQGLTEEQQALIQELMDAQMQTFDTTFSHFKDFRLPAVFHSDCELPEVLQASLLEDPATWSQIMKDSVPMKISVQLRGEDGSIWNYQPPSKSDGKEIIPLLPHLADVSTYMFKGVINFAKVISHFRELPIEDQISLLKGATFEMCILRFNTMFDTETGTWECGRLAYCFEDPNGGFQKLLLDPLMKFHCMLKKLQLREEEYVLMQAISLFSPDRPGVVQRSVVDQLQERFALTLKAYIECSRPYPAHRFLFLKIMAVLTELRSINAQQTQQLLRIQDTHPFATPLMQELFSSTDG
Cytochrome P450 3A4 (Homo sapiens), sequence (P08684 whole entry, looked up): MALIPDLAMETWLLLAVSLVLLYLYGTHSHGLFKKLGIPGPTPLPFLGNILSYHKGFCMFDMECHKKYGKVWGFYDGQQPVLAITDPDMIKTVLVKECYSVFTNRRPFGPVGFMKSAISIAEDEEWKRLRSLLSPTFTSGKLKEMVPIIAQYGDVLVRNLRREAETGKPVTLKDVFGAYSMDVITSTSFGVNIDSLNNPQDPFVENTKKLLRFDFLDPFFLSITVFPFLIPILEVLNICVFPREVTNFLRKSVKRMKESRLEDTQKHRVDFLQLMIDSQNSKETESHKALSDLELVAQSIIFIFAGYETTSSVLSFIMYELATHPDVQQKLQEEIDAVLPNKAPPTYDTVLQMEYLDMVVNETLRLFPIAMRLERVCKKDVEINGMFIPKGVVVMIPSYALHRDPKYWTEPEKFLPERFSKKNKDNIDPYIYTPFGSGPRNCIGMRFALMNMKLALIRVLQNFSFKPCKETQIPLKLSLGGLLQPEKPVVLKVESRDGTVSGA
Cytochrome P450 2C19 (Homo sapiens), sequence (P33261 whole entry, looked up): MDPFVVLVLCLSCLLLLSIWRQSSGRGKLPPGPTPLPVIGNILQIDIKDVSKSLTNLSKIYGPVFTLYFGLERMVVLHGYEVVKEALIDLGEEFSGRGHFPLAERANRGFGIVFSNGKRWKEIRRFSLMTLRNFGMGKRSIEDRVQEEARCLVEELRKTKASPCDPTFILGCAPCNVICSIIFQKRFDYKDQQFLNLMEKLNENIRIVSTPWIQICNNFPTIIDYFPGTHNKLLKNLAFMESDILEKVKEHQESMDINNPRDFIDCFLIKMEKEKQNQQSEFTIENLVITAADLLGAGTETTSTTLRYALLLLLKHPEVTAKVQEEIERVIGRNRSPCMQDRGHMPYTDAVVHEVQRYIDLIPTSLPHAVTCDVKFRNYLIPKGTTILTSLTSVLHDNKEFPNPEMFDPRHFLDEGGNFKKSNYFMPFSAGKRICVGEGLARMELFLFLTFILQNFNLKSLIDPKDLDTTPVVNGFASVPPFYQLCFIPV
Voltage-gated inwardly rectifying potassium channel KCNH2 (Homo sapiens), sequence (Q12809 whole entry, looked up): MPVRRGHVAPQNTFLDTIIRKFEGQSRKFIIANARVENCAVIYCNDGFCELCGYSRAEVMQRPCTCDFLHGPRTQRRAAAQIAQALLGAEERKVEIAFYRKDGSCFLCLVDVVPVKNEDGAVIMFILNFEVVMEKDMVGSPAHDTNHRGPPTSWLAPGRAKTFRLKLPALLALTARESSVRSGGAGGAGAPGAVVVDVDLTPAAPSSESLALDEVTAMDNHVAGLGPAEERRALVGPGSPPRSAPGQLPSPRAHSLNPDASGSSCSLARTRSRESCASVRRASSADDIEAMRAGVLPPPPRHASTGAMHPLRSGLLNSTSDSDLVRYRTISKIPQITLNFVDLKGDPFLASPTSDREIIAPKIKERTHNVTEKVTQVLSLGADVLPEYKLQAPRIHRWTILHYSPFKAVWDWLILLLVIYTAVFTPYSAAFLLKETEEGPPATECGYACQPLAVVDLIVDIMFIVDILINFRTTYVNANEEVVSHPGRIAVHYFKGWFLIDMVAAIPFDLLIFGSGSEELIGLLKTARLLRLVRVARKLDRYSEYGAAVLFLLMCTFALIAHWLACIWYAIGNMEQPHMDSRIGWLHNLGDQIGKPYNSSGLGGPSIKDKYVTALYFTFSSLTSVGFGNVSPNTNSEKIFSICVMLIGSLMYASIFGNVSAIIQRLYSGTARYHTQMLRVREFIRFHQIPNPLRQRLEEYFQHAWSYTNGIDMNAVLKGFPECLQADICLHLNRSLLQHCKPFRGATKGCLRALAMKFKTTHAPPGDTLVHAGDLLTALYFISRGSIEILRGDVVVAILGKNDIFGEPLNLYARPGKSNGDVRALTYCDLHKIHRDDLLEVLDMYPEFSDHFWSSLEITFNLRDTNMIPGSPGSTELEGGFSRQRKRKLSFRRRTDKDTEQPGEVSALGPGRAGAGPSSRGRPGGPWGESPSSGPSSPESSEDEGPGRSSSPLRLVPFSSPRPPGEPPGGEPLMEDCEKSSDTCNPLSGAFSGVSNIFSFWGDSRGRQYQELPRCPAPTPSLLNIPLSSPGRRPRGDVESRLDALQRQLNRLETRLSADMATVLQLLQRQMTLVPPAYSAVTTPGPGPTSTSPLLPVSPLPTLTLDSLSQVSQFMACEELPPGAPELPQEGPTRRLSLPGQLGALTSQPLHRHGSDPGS
Cytochrome P450 2D6 (Homo sapiens), sequence (P10635 whole entry, looked up): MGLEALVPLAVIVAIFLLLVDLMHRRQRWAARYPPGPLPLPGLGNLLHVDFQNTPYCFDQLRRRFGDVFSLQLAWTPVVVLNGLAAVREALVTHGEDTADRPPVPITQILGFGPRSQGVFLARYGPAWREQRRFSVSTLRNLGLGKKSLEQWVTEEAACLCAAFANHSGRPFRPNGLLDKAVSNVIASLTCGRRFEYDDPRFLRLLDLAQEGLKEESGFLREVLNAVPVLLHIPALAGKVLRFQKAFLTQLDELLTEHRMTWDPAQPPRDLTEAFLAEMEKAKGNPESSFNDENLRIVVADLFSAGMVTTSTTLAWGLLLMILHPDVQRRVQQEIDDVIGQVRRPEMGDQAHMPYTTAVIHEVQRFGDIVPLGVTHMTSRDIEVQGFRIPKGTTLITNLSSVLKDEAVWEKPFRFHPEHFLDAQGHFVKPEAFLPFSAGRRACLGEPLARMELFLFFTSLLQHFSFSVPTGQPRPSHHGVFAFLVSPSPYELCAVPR
Cytochrome P450 2C9 (Homo sapiens), sequence (P11712 whole entry, looked up): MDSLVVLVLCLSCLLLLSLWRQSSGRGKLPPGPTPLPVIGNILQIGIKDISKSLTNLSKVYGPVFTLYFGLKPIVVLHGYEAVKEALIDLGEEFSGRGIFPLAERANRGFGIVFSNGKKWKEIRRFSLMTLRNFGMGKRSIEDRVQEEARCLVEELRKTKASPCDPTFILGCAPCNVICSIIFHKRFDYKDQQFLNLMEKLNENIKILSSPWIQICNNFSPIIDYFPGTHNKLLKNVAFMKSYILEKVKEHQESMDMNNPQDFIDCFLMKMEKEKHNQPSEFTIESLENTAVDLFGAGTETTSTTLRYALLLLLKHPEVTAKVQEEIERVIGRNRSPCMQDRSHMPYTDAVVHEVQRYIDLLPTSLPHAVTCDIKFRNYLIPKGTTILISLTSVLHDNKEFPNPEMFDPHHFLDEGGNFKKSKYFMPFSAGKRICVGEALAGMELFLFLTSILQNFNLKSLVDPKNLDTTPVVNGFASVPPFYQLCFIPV
Cytochrome P450 1A2 (Homo sapiens), sequence (P05177 whole entry, looked up): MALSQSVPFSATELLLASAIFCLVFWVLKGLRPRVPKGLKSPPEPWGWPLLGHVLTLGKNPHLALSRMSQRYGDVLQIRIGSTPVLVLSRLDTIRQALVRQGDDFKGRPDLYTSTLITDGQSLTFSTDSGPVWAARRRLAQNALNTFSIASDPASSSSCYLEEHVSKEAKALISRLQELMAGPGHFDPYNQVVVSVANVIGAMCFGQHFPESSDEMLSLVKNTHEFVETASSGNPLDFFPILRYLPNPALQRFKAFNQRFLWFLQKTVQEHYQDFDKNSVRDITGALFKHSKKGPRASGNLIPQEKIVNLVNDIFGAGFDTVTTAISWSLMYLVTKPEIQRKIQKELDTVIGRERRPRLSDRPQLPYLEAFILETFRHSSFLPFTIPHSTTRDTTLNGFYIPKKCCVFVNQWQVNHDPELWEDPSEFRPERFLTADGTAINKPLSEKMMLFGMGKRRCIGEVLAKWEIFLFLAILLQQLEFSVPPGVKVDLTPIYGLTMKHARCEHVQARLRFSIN

CN(c1nccc(=O)[nH]1)C1CCN(c2nc3ccccc3n2Cc2ccc(F)cc2)CC1
inactive: outcome [1] | Potency [2] | Potency [3] | max activation [4] -3.1% | Potency [5] | Potency [6] | Potency [8]
active: Potency [7] 12.3 µM | Potency [9] 2.39 µM

CC(CN)CCCN (stereo unspecified)
inactive: outcome [1] | Potency [2] | Potency [3] | Potency [8] | Potency [11] | Potency [9]
active: Potency [10] 24.3 µM | Potency [7] 22.4 µM | Potency [12] 6.33 µM

c1ccc(OCc2ccc(CCCN3CCOCC3)cc2)cc1
active: Potency [10] 2.37 µM | Potency [7] 15.5 µM | Potency [8] 38.9 µM | Potency [13] 38.9 µM | Potency [9] 12 µM
inactive: outcome [1] | Potency [2] | Potency [3] | Potency [5] | Potency [6] | Potency [11]

Cn1c(=O)c2c(ncn2CC(O)CO)n(C)c1=O (stereo unspecified)
inactive: Potency [14] | Potency [2] | Potency [3] | Potency [10] | max activation [4] -1.09% | Potency [5] | Potency [6] | Potency [7] | Potency [8] | Potency [13] | Potency [11] | Potency [9] | Potency [12]

CC(C)(C)C1CCCCC1O (stereo unspecified)
inactive: outcome [1] | Potency [2] | Potency [3] | Potency [7] | Potency [8] | Potency [13] | Potency [11] | Potency [9] | Potency [12]

CCOC(=O)C1=C(C)NC(C)=C(C(=O)OC)C1c1cccc([N+](=O)[O-])c1 (stereo unspecified)
active: Potency [8] 1.55 µM | Potency [13] 0.977 µM
inactive: outcome [1] | Potency [3] | Potency [7] | Potency [11] | Potency [9]

CCC(C)N(C)C(=O)c1cc2ccccc2c(-c2ccccc2Cl)n1 (stereo unspecified)
inactive: outcome [1] | Potency [2] | Potency [7] | Potency [11] | Potency [9]
active: Potency [10] 0.498 µM | Potency [13] 20.5 µM

O=C(Nc1ccccc1)OCC(CN1CCCCC1)OC(=O)Nc1ccccc1 (stereo unspecified)
inactive: outcome [1] | Potency [2] | Potency [3] | max activation [4] 0.646% | Potency [11]
active: Potency [5] 10 µM | Potency [7] 0.436 µM | Potency [8] 8.71 µM | Potency [13] 17.4 µM | Potency [9] 6.01 µM

CC(=O)c1ccc2c(c1)[C@H](NC(=O)c1ccc(F)cc1)[C@@H](O)C(C)(C)O2
inactive: outcome [1] | Potency [2] | Potency [10] | Potency [8] | Potency [9]
active: Potency [7] 18.8 µM | Potency [13] 33.5 µM | Potency [11] 33.5 µM | Potency [12] 29.9 µM

CC1(C)CCC(C)(C)c2cc(NC(=O)c3ccc(C(=O)O)cc3)ccc21
inactive: outcome [1] | Potency [2] | Potency [10] | max activation [4] -8.01% | Potency [5] | Potency [6] | Potency [7] | Potency [8] | Potency [11] | Potency [9]

Nc1cnn([C@@H]2O[C@H](CO)[C@@H](O)[C@H]2O)c(=O)n1
inactive: outcome [1] | Potency [2] | Potency [3] | Potency [7] | Potency [8] | Potency [13] | Potency [11] | Potency [9] | Potency [12]

CNS(=O)(=O)Cc1ccc2[nH]cc(CCN(C)C)c2c1
inactive: Potency [14] | Potency [2] | Potency [3] | Potency [10] | max activation [4] -4.94% | Potency [5] | Potency [6] | Potency [13] | Potency [11] | Potency [9] | Potency [12]
active: Potency [7] 24.5 µM

Oc1ccc(Sc2ccc(O)cc2)cc1
inactive: outcome [1] | Potency [2] | Potency [3] | Potency [13] | Potency [9]
active: Potency [10] 51 µM | Potency [7] 33.3 µM | Potency [8] 37.3 µM | Potency [11] 41.9 µM | Potency [12] 37.3 µM

CC(=O)/C(C)=C/C1C(C)=CCCC1(C)C (stereo unspecified)
active: Potency [11] 79.6 µM
inactive: outcome [1] | Potency [14] | Potency [3] | Potency [7] | Potency [9] | Potency [12]

NCCCOCCOCCOCCCN
inactive: outcome [1] | Potency [2] | Potency [3] | Potency [9] | Potency [12]
active: Potency [7] 20 µM

CC1(C)[C@H]2CC[C@]1(C)[C@H](O)C2
inactive: Potency [14] | Potency [2] | Potency [3] | Potency [10] | max activation [4] -0.529% | Potency [5] | Potency [6] | Potency [7] | Potency [8] | Potency [13] | Potency [11] | Potency [9] | Potency [12]

OCCC1CCCCN1 (stereo unspecified)
inactive: outcome [1] | Potency [2] | Potency [3] | Potency [10] | Potency [8] | Potency [13] | Potency [11] | Potency [9] | Potency [12]

CCCCCCCCCCCCC(=O)O
inactive: outcome [1] | Potency [3] | Potency [7] | Potency [13] | Potency [12]
active: Potency [8] 71.3 µM

NC[C@H]1O[C@H](O[C@H]2[C@H](O)[C@@H](O[C@H]3O[C@H](CO)[C@@H](O)[C@H](N)[C@H]3O)[C@H](N)C[C@@H]2N)[C@H](O)[C@@H](O)[C@@H]1O
inactive: caspase activation [1] 0.334% [at 8.39 µM] | caspase-3/7 activation [2] 1.24% [at 8.39 µM] | activity change, negative = cytotoxicity [3] -2.29% [at 8.39 µM] | max activation [4] -1% | Potency [5] | Potency [6] | activity change, negative = inhibition [7] -0.562% [at 10.5 µM] | activity change, negative = inhibition [9] 0.203% [at 6.97 µM] | activity change, negative = inhibition [12] 8.95% [at 10.5 µM]

NC1CCN(c2nc3c(cc2F)c(=O)c(C(=O)O)cn3-c2ccc(F)cc2F)C1 (stereo unspecified)
inactive: outcome [1] | Potency [2] | Potency [3] | max activation [4] -4.88% | Potency [7] | Potency [8] | Potency [13] | Potency [11] | Potency [9] | Potency [12]

O=C(O)Cn1c(C(=O)Nc2nc(-c3ccccc3Cl)cs2)cc2ccccc21
inactive: outcome [1] | Potency [2] | Potency [3] | max activation [4] -0.843% | Potency [5] | Potency [6] | Potency [7] | Potency [8] | Potency [11] | Potency [9] | Potency [12]
